KB-3-1 cytotox: KB-3-1 parental cell cytotoxicity; KB-3-1 viability, CellTiter-Glo ATP luminescence, 72 h; AID 1347075; actives 1.4% (n = 400,000); Potency, µM (highest dose often 46.1 µM), usual class: cytotoxic; note: nearly all actives have a fitted effect of over 60% in size
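72 h, 37 °C compound treatment of KB-3-1 parental cells; CellTiter-Glo added, 10 min, luminescence read. Data corrected against DMSO-only plates and normalized before curve fitting.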
HT1080 IDH1KD tx: HT-1080 IDH1 knockdown cell toxicity (counter line) | HT-1080 IDH1 knockdown viability, ATP luminescence, 48 h | Potency, µM (doses to about 46.1 µM), without a hit: top-dose activity, negative = toxicity, hits mostly cytotoxic | actives 2% (n = 360,000);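 note: 0% = DMSO wells and -100% = cell-free medium wells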
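Assay cells: HT-1080 with IDH1 knockdown, 750 per well, RPMI/5% FBS. Exposure: 48 h at 37 °C following 2 h pre-incubation. Read: CellTiter-Glo luminescence; fitted concentration-response, curve class assigned.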
DT40 TDP1 no CPT: qHTS for Inhibitors of human tyrosyl-DNA phosphodiesterase 1 (TDP1): qHTS in cells in absence of CPT; DT40 Tdp1-/- hTDP1 cells, no CPT, ATP luminescence, 48 h; Potency, µM (top dose mostly 46.2 µM), for the others: at the highest dose activity change, negative = growth inhibition, actives largely listed as inhibitors; actives 15% (n = 420,000); AID 686978, 2013; note: nearly all actives have a fitted effect of over 55% in size
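Camptothecin absent (DMSO only). Human TDP1-complemented DT40 knockout cells, 400 cells/well, 37 °C for minimum 48 hr; ATP measured via CellTiter-Glo, 30 min dark incubation, luminescence.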
DT40 TDP1 CPT: DT40-hTDP1 cell growth loss with CPT; AID 686979; chicken DT40 Tdp1-/-;hTDP1 cells + 20 nM CPT, ATP luminescence, 48 h; actives 12% (n = 420,000); Potency, µM (doses to about 46.2 µM), for the others: at the highest dose activity change, negative = growth inhibition, most hits filed as inhibitors; note: nearly all actives have a fitted effect of over 55% in size
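Cell growth measured by CellTiter-Glo luminescence after a minimum 48 h, 37 C compound exposure with 20 nM CPT in Tdp1-knockout DT40 cells stably expressing hTDP1, seeded 400/well; qHTS titration format.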
KB-V1 MDR tox: kills drug-selected multidrug resistant KB-V1 cells | KB-V1 MDR cells viability, CellTiter-Glo, 72 h | Potency, µM (highest dose often 46.1 µM), most hits filed as cytotoxic | actives 3.4% (n = 400,000); note: nearly all actives have a fitted effect of over 60% in size
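In this primary screen, KB-V1 cells overexpressing P-gp are incubated with library compounds (lowest to highest concentration) for 72 h at 37 degrees C before a luminescent ATP viability read.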
HT1080NT lethal: kills 2HG-producing HT-1080-NT fibrosarcoma cells; actives 1.6% (n = 360,000); HT-1080-NT fibrosarcoma viability, CellTiter-Glo ATP luminescence, 48 h; Potency, µM (top dose mostly 46.1 µM), for inactives: at the highest dose activity, negative = less viability, most hits filed as cytotoxic;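 note: NT is the 2HG producing partner of a matched IDH1 knockdown line; 0% = DMSO-treated cells and -100% = media-only wells without cells; nearly all actives have a fitted effect of over 55% in size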
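HT-1080-NT fibrosarcoma cells (2HG-overproducing), 750 cells/well in RPMI with 5% FBS, dosed after 2 h and incubated 48 h at 37C. CellTiter-Glo luminescence normalized to DMSO and no-cell wells; concentration-response curves fitted and classed.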
Active calls of the source: *; i = inactive; ? = inconclusive; · = no result given; [ ] = remark or other dose. This is a sample that favours compounds with a hit; in the whole collection about 19% have one here. Calls come from the whole dose curve; as a rule, active = well fitted curve in the direction sought with a large enough effect; inconclusive = small, poorly fitted or top-dose-only effect, or another doubt; inactive = no such curve, though single readings can be large; an effect the other way counts as inactive or inconclusive. Unless noted, % is set by controls: 0 for no effect and ±100 for the full control effect; potency is the fitted concentration of half-maximal effect.

SMILES	KB-3-1 cytotox	HT1080 IDH1KD tx	DT40 TDP1 no CPT	DT40 TDP1 CPT	KB-V1 MDR tox	HT1080NT lethal
O=C(c1cccc(S(=O)(=O)N2CCCCC2)c1)N1CCCCC1	i	6%	-14%	-1%	15µM*	5%
C[C@H](O)CNC(=O)c1[nH]cnc1C(=O)Nc1cccc(Cl)c1	i	8%	-26%	-13%	i	16%
COc1ccc(CNC(=O)Cn2c(=O)c3cccn3c3cccnc32)cc1	·	·	-27%	-5%	·	·
CSc1cccc(NC(=S)NN(C)C)c1	i	9%	18µM*	?	i	8%
O[C@@H]1C[C@H](c2ccccc2)N(CC2CCCCC2)C[C@H]1n1cc(C2CC2)nn1	i	-6%	?	-4%	i	-1%
Cc1ccc([N+](=O)[O-])cc1NC(=O)c1cccnc1	i	12%	-11%	-2%	i	20%
CCC(Sc1nc2ccccc2c(=O)n1CCc1ccc(OC)c(OC)c1)C(=O)N(CC)CC (stereo not given)	·	·	6.5µM*	6.5µM*	·	·
O=C(CN1C(=O)CCSc2ccc(S(=O)(=O)N3CCOCC3)cc21)Nc1cccc(F)c1	i	-9%	13%	-24%	i	-8%
COC(=O)c1c(Oc2ccc(C(C)=O)cc2)nnc(-c2ccccc2)c1-c1ccccc1	?	·	?	18µM*	i	·
CN(C(=O)COC(=O)CCC(=O)c1ccc(Cl)cc1)c1c(N)n(Cc2ccccc2)c(=O)[nH]c1=O	i	-2%	18µM*	-10%	?	2%
CCOc1cc(CNCc2ccccc2)ccc1OCc1ccc(Cl)cc1	?	?	5.8µM*	23µM*	i	15µM*
Cc1ccc(C)c(CN2C(=O)c3ccccc3S(=O)c3ccc(C(=O)N4CCC(C)CC4)cc32)c1 (stereo not given)	i	·	23µM*	?	i	·
COc1cc(/C=N/n2c(-c3ccc4c(c3)NC(=O)CO4)csc2=Nc2cccc(C)c2)ccc1O	i	-15%	?	13µM*	i	-9%
O=C(c1ccccc1)N1N=C(c2ccccc2O)CC1c1ccccc1 (stereo not given)	i	-16%	?	21µM*	i	-8%
CC(C)c1cccc(C2=CC(=O)C[C@H](c3ccc4c(c3)OCO4)C2)c1	i	6%	?	?	?	5%
COc1ccc(-c2ccc(C(=O)N3CCc4c(cnc(C)c4CNS(=O)(=O)N(C)C)C3)o2)cc1	·	·	?	-3%[9.04 µM]	·	·
COc1ccccc1NC(=O)c1ccc(NC(=O)CN(C)Cc2ccccc2F)cc1	i	-11%	23µM*	-8%	i	-19%
CCOC(=O)N1CCN(C(=O)CN(c2cccc(C)c2)S(=O)(=O)c2ccc(C)cc2)CC1	i	-2%	-10%	-7%	?	8%
CC(=O)c1ccc(Nc2nc(C(N)Cc3ccc(N)cc3)cs2)cc1 (stereo not given)	i	0%	?	?	i	-7%
CC(C)OCCCNC(=O)c1c(N)n(/N=C/c2cccs2)c2nc3ccccc3nc12	i	5%	?	?	?	17%
Cc1cc(NC(=O)c2ccc3[nH]c(C)c(C)c3c2)ccn1	?	?	26µM*	21µM*	?	-23%
C[N+]1(CC(=O)c2ccc3ccccc3c2)CCOCC1	?	·	-4%	8%	i	·
Cn1c(SCc2nnc(-c3ccccc3Br)o2)nc2sc3c(c2c1=O)CCC3	i	6%[9.24 µM]	18µM*	?	i	?
O=C(CCc1nc2ccccc2c(=O)[nH]1)Nc1nnc(SCc2ccccc2F)s1	i	4%	16µM*	13µM*	i	11%
O=C(c1ccccc1F)N1CCC2CC1c1cc(N3CCCCC3)ccc12 (stereo not given)	i	-4%	18µM*	?	i	-3%
SMILES	KB-3-1 cytotox	HT1080 IDH1KD tx	DT40 TDP1 no CPT	DT40 TDP1 CPT	KB-V1 MDR tox	HT1080NT lethal
C=C1C(=O)[C@]23C[C@H]1CCC2[C@@]1(C)C(C[C@@H]3O)[C@](C)(C(=O)OC)CC[C@@H]1O (stereo not given in full)	13µM*	2.3µM*	0.52µM*	1µM*	i	2.3µM*
O=C(CCN1C(=O)c2ccccc2S1(=O)=O)Nc1ccc(C(=O)O)cc1	i	6%	2%	-7%	i	10%
COc1ccccc1NC(=O)Nc1ccc(C(=O)N2CCCCC2)cc1	i	?	21µM*	?	?	?
O=C(C[N+]12CCCc3cccc(c31)CCC2)c1ccc2ccccc2c1	?	·	7.1µM*	5µM*	i	·
COc1ccc(Nc2ncnc3c2cnn3Cc2ccccc2)cc1OC	i	?	?	?	18µM*	?
COC(=O)[C@]1(Cc2ccccc2)N[C@H](CN(C)C(=O)c2ccc(C(C)(C)C)cc2)[C@@H]2C(=O)N(Cc3ccccc3)C(=O)[C@@H]21	i	10%	21µM*	15µM*	i	8%
COc1cc(O)c(C(CC(=O)N2CCCCC2)c2ccc(N(C)C)cc2)c(OC)c1 (stereo not given)	i	11%	-21%	0%	?	8%
O=C(NC(c1ccc(Cl)cc1)c1ccsc1)C1CCN(Cc2cccc(Cl)c2)CC1 (stereo not given)	?	?	4.6µM*	5.2µM*	?	?
CCOC(=O)C(=CN=C(N)Nc1nc2ccccc2o1)C(=O)OCC	i	-1%	-18%	-6%	i	1%
CNC(=S)NNC(=O)c1ccccc1F	i	22%	-2%	-4%	i	19%
O=C(CN(Cc1ccc(F)cc1)C(=O)CNS(=O)(=O)c1ccccc1)NCc1ccco1	i	0%	-27%	-8%	i	8%
O=[N+]([O-])c1ccc(CSc2ccc(S(=O)(=O)N3CCCC3)cn2)cc1	i	-11%	23µM*	?	i	-16%
COc1ccc(-c2cc(C)no2)cc1S(=O)(=O)N1CCOc2ccc(Cl)cc21	i	1%	?	?	i	1%
CCN(CC)CCn1c(=S)[nH]c2ccc(Cl)cc2c1=O	i	?	-19%	-1%	i	?
CCOC(=O)[C@]12CCC=C1N(Cc1cccc3ccccc13)C(=O)[C@H](CC(=O)NCCc1ccccc1OC)C2	?	-15%	18µM*	?	15µM*	-23%
O=C(Nc1ccc(Br)cc1)C1CCN(C(=O)c2ccc(F)cc2)CC1	i	-21%	?	?	i	-23%

From PubChem BioAssay
